Measured values reported in PubChem BioAssay (NCATS).
Results filed as inconclusive are left out. A call without a number means that no potency is given here. Unmarked numbers belong to inactive results. Activity calls are given as the source filed them. Calls follow the shape of the full dose curve.

Experiment: Cytotoxicity counterscreen for inhibitors of SARS-CoV-2 cell entry (AID 1645845); also: nearly all actives have a fitted effect of over 50% in size
Conditions: cell viability (SARS-CoV-2 entry assay cells); series mostly up to 57.1 µM; activity change, negative = cytotoxicity: at the top concentration
In short: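 After a 15 min room-temperature ATPLite 1step step, luminescence reflected ATP remaining in HEK293-ACE2 cells exposed to compound for 1 h plus 48 h at 37 C, with percent activity set by cell and no-cell controls.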

SMILES | activity change, negative = cytotoxicity | outcome | Potency
CCN1CC(CCN2CCOCC2)C(c2ccccc2)(c2ccccc2)C1=O (stereo not given) | -9.55% | – | –
CCC(C(=O)NC(=O)NC(C)=O)c1ccccc1 (stereo not given) | – | inactive | –
C=CC(N)CCC(=O)O (stereo not given) | – | inactive [at 27.1 µM] | –
Oc1cccc(O)c1 | -2.12% | – | –
CO[C@@]1(NC(=O)Cc2cccs2)C(=O)N2C(C(=O)O)=C(COC(N)=O)CS[C@@H]21 | – | inactive | –
CCCCOCCOC(=O)c1cccnc1 | 2.21% | – | –
COC(=O)c1cccnc1 | – | inactive | –
O=C(O)CCCCC1CCSS1 (stereo not given) | – | inactive | –
C[C@H](CS)C(=O)N1CCC[C@H]1C(=O)O | 2.16% | – | –
COc1cccc(OC)c1C(=O)N[C@@H]1C(=O)N2[C@@H]1SC(C)(C)[C@@H]2C(=O)O | – | inactive | –
COc1cc(C)c(Cc2cnc(N)nc2N)cc1OC | – | inactive | –
COC(=O)c1cc(Cl)ccc1NS(=O)(=O)C(F)(F)F | -0.394% | – | –
c1ccc2c(CC3=NCCN3)cccc2c1 | – | inactive | –
Cc1cc(OI)c(C(C)C)cc1-c1cc(C(C)C)c(OI)cc1C | – | inactive | –
C[C@]12CCC(=O)C=C1CC[C@H]1[C@@H]3CC[C@](O)(C(=O)CO)[C@@]3(C)C[C@H](O)[C@@]12F | – | inactive | –
COc1ccc(-c2ccc3cc(C(=O)O)ccc3c2)cc1C12CC3CC(CC(C3)C1)C2 | – | – | inactive
CCCCCCCCCCCCCCCCCC(=O)OCC(O)CO (stereo not given) | – | inactive | –
N#C[C@H]1C[C@H]2C[C@@H]2N1C(=O)[C@@H](N)C12CC3CC(CC(O)(C3)C1)C2 | – | inactive | –
C[C@]12CCC(=O)C=C1CC[C@@H]1[C@@H]2[C@@H](O)C[C@@]2(C)[C@H]1CC[C@]2(O)C(=O)COC(=O)CCC(=O)O | 4.12% | – | –
CCCCC(CC)COC(=O)c1ccccc1O (stereo not given) | – | inactive | –

SMILES | activity change, negative = cytotoxicity | outcome | Potency
CC(CCc1ccc(O)cc1)NCCc1ccc(O)c(O)c1 (stereo not given) | – | inactive | –
N[C@@H](Cc1cc(I)c(Oc2ccc(O)c(I)c2)c(I)c1)C(=O)O | – | inactive | –
CC(C)CN(C[C@@H](OP(=O)(O)O)[C@H](Cc1ccccc1)NC(=O)O[C@H]1CCOC1)S(=O)(=O)c1ccc(N)cc1 | – | inactive | –
OC[C@H]1O[C@@H](n2cnc3c2NC=NC[C@H]3O)C[C@@H]1O | – | – | inactive
O=C(O)Cc1cccc2ccccc12 | – | inactive | –
Cc1ccccc1N1CCN(CCc2nnc3n2CCCC3)CC1 | -22.8% | – | –
CCCCN(CCCC)CCCOC(=O)c1ccc(N)cc1 | -6.71% | – | –
COc1ccc(C(=O)c2ccccc2)c(O)c1 | -1.05% | – | –
N#CSCC(=O)O | – | inactive | –
NS(=O)(=O)c1cc(C(=O)NN2C[C@H]3[C@H]4CCC(C4)[C@H]3C2)ccc1Cl | – | inactive | –
CC(=O)NS(=O)(=O)c1ccc(N)cc1 | -14.6% | – | –
CC(=O)Nc1c(I)c(NC(C)=O)c(I)c(C(=O)O)c1I | – | inactive | –
CC(=O)Nc1ccc(C(=O)O)cc1 | – | inactive | –
CC[C@H](C)[C@H](N)C(=O)O | – | inactive | –
CCN(CC)CCNC(=O)c1ccc(N)cc1 | – | inactive | –
CCS(=O)(=O)CCn1c([N+](=O)[O-])cnc1C | – | inactive | –
CCCNC(C)C(=O)Nc1ccccc1C (stereo not given) | -1.31% | – | –
O=c1[nH]c(=O)n([C@H]2CCCO2)cc1F | – | inactive | –
CC(=O)CC/C=C(\C)CC/C=C(\C)CC/C=C(\C)CCC=C(C)C | – | inactive | –
COc1nccnc1NS(=O)(=O)c1ccc(N)cc1 | – | inactive | –
